USP8 block: blocks human USP8 ubiquitin-rhodamine cleavage; inhibition, % at 20 µM; P40818; 47,000 tested, 4.2% active; purified USP8, Ub-rhodamine cleavage fluorescence, 30 min; AID 1645853
USP7 block: inhibitors of human USP7 deubiquitinase; Q93009; purified USP7, Ub-rhodamine cleavage fluorescence; inhibition, % at 20 µM; 47,000 tested, 0.3% active
UCHL1 block: inhibitors of human UCHL1 deubiquitinase | P09936 | purified UCHL1, Ub-rhodamine cleavage fluorescence | inhibition, % at 20 µM | 47,000 tested, 0.2% active | AID 1645859
USP17 block: blocks human USP17 ubiquitin-rhodamine cleavage | inhibition, % at 50 µM | purified USP17, Ub-rhodamine cleavage fluorescence, 3 h | A8MUK1 | 47,000 tested, 6.5% active | AID 1645855
USP30 inh: human USP30 deubiquitinase inhibition; 47,000 tested, 5.3% active; Q70CQ3; inhibition, % at 25 µM; purified USP30, Ub-rhodamine cleavage fluorescence
Target sequence (Q70CQ3 whole entry, looked up): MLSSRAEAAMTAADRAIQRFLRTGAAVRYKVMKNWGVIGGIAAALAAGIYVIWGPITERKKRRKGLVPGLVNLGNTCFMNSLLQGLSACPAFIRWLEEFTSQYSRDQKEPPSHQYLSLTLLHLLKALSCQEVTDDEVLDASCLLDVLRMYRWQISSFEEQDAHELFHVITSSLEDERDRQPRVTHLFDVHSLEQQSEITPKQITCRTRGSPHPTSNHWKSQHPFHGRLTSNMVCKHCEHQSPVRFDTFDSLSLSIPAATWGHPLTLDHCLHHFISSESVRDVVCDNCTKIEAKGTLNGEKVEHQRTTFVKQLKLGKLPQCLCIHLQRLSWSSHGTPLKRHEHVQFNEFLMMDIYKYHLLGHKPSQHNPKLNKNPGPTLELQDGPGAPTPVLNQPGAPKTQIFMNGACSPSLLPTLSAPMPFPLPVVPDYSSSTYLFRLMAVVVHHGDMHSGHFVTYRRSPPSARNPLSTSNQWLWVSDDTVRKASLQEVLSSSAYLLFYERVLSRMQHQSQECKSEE
USP10 block: blocks human USP10 ubiquitin-rhodamine cleavage; inhibition, % at 20 µM; Q14694; purified USP10, Ub-rhodamine fluorescence, 60 min; 47,000 tested, 1.1% active
Each line names hits and unclear results; the compound was inactive in the other large screens. Most compounds without a hit are left out; they make up all but 12% or so of the library. Cut-off read from the data, not from the text of the source: active = inhibition above about 30%; inactive = the rest.

Cc1ccccc1CNC(=O)c1cc2occc2c(Nc2ccc(F)cc2)n1	USP8 block 55
Cc1cc(=O)[nH]c(SCC(=O)c2cc(C)n(CCC3=CCCCC3)c2C)c1C#N	USP8 block 49, USP17 block 47, USP10 block 45
O=C1c2ccccc2C2(CCCC2)C(=O)N1Cc1ccccc1	USP8 block 49, USP17 block 33
CCOc1ccc2c(c1)c(=O)c(C(=O)c1ccccc1)cn2CC(=O)Nc1ccc(Cl)cc1	USP8 block 93, USP10 block 47
Cc1ccc(S(=O)(=O)N2CCC(C(=O)Nc3nnc(C)o3)CC2)cc1	none
O=C(CSc1ccc2nnc(CCNS(=O)(=O)c3ccccc3)n2n1)Nc1ccc(Br)cc1	USP17 block 32
CCOc1ccccc1-c1nc(-c2cn(Cc3ccccc3)nn2)no1	none
O=C(COc1ccc(Cl)cc1)NCc1nnc(SCC(=O)N2CCc3ccccc32)o1	USP30 inh 39.6
O=c1c(S(=O)(=O)N2CCCCCC2)cccn1Cc1cccc(F)c1	none
Cc1cccc(-c2c3c(=O)n(C)c(=O)n(C)c3cn2-c2ccccc2C)c1	none
O=C(NC1CC1)c1cccn1Cc1noc(-c2ccccc2)n1	none
Cc1ccccc1NC(=O)COC(=O)c1cc2ccccc2cc1O	none
Cc1cccc(NC(=O)c2ccc(N3C(=O)C(C)CS3(=O)=O)cc2)c1C (centres undefined)	USP17 block 34 (no result: USP30 inh)
CCc1ccc(NC(=O)CSc2ccc(N3CCC(C(=O)NC4CC4)CC3)nn2)cc1	USP8 block 81, USP17 block 62, USP30 inh 62
COc1cccc(NC(=O)C2C3C=CC4(O3)C2C(=O)N(CCc2ccccc2Cl)C4C(=O)NC2CCCCC2)c1 (centres undefined)	USP17 block 39, USP30 inh 39
Cc1cc(C(=O)N2CCCC2c2noc(C3CC3)n2)no1 (centres undefined)	none
O=C(c1scc2c1CCCC2)N1CCN(c2ccccc2O)CC1	none
Cc1cccc(NC(=O)C2Cc3ccccc3CN2C(=O)c2ccccc2)c1C (centres undefined)	none
CCOc1ccc(NC(=O)COC(=O)c2oc3ccc(OCC)cc3c2C)cc1	none
CN1C[C@@H]2C[C@H](NC(=O)Nc3cccc(Cl)c3)CN2Cc2ccccc21	none
CC(C)NC(=O)c1cc2c(nc1N(C)C)CCN(S(C)(=O)=O)CC2	none
c1ccc(CSc2ccc3nnc(-c4ccccn4)n3n2)cc1	USP30 inh 35.7
CN1C(=O)COc2cc(-c3noc(C(=O)NCc4ccccc4)n3)ccc21	USP17 block 43.9
N[C@@H]1C[C@H](O)[C@@H](N2CCN(c3ccccc3)CC2)[C@@H]1O	none
CN(C)c1cncnc1-n1cc(NC(=O)c2cccc(Cl)c2)cn1	none
CSc1nc(NC(C)=O)c2c(n1)N(C(C)=O)[C@@H]1OC[C@@H](OC(C)=O)[C@@H](OC(C)=O)[C@@H]1N2C(C)=O	none
COc1ccc(NC(=O)N2CCCC2c2ccco2)cc1OC (centres undefined)	none
CC(C)[C@H]1CN(Cc2ccco2)CCN1Cc1nnnn1Cc1ccco1	none
Cc1nc(NC(=O)c2ccc(F)cc2)nc2cc3c(cc12)OCO3	USP17 block 36
COc1ccccc1-n1ccn2cc(-c3ccc(C)c(C)c3)nc2c1=O	USP17 block 31.2
O=C(CSc1ccc2nnc(-c3ccc(Cl)cc3)n2n1)N1CCCCC1	none
O=C(COc1ccc(Cl)cc1)NCc1nnc(SCC(=O)N2CCN(c3ccccc3)CC2)o1	USP17 block 40.6, USP30 inh 38.5
CS(=O)(=O)NC1CCCN(C(=O)Nc2cccc3ccccc23)C1 (centres undefined)	USP8 block 93, USP17 block 87
CCOc1cccc2cc(-c3cc(=O)oc4cc(OC)ccc34)oc12	USP8 block 51.2
O=C(COC(=O)C(c1ccccc1)c1ccccc1)Nc1ccc(N2CCOCC2)cc1	none
c1ccc(-c2cc3c(N4CCc5ccccc5C4)ncnc3s2)cc1	USP8 block 53
O=C(c1ccc(F)cc1Cl)N1CCN(C(=O)c2cnn3ccccc23)CC1	none
Cc1ccc(C(=O)Nc2cc3c4c(c2)CC(=O)N4CCC3)cc1C	USP8 block 30
CC(=O)c1cc(-c2ccc(F)cc2)n(CC(=O)Nc2cccc(C)c2C)c1C	USP8 block 41, USP17 block 52, USP30 inh 73, USP10 block 35
Cc1ccc(C(=O)c2cn(CC(=O)Nc3ccccc3C)c3ccc(C)cc3c2=O)cc1	USP17 block 40
CC(=O)c1ccc(NC(=O)CSc2ccc3nnc(-c4ccncc4)n3n2)cc1	none (no result: USP30 inh)
CC1(C)CC2CC(C)(CN2Cc2c(O)ccc3ccccc23)C1 (centres undefined)	USP8 block 87, USP17 block 57
O=C(CCCc1nnc2c(=O)n(-c3cccc(F)c3)ccn12)NCc1ccc(F)cc1	USP8 block 48
Cc1nn(-c2ccc(Cl)cc2)c2[nH]c(=O)c(CNc3ccc4c(c3)OCCO4)cc12	USP8 block 80
COc1cc2c(=O)n(C3CCCC3)c(=O)n(CC(=O)Nc3ccc(F)cc3)c2cc1OC	none
O=C(Nc1ccc(F)cc1)Nc1ccc2ccccc2n1	USP8 block 51, USP30 inh 31
COc1ccc2c(Sc3ccc(C)cc3)c(C(=O)NCC3CCCO3)[nH]c2c1 (centres undefined)	none
CCOC(=O)c1c(-c2ccccc2Cl)csc1NC(=O)CNc1cccc(O)c1	USP17 block 32
O=C(COc1ncnc2ccccc12)Nc1ccc(OCc2ccccc2)cc1	USP17 block 48 (no result: USP30 inh)
C/C=C\C=C\[C@@H]1O[C@](O)([C@H](CC)C(=O)NC/C=C/C=C(\C)[C@@H](OC)[C@@H](C)[C@@H]2O[C@H](/C=C/C=C/C=C(\C)C(=O)c3c(O)cc[nH]c3=O)[C@H](O)[C@@H]2O)[C@H](O)[C@H](O)C1(C)C	none
Cc1cccc(NC(=O)CN2C(=O)CC(c3ccccc3)S(=O)(=O)c3ccccc32)c1C (centres undefined)	USP17 block 51
CSc1nc2ncn(CC(=O)Nc3ccc(Br)cc3)c(=O)c2s1	USP8 block 82
Cc1cc(C(=O)Nc2nc3ccc(F)cc3s2)nn1C	none
Cc1cc(C)c(-c2nc(NC3CCCC3)sc2C)cc1C	none
COc1ccc(-c2nnn(CC(=O)N(c3ccc(C4CCCCC4)cc3)C(C(=O)NCC3CCCO3)c3ccc(F)cc3)n2)cc1 (centres undefined)	none
O=C(NCC(c1ccc(F)cc1)N1CCOCC1)c1cc2ccccc2o1 (centres undefined)	none
N#Cc1cnc(N2CCN(c3cccc(Cl)c3)CC2)nc1	none
c1ccc2ncc(CN3CCC[C@H]3c3nc(-c4ccc(-n5ccnc5)nc4)no3)cc2c1	USP17 block 41
COc1ccc(-c2c(C(=O)O)sc3c2NC(=O)CC3c2cc(F)ccc2F)cc1 (centres undefined)	USP30 inh 35
COc1cc(C2C3=C(CC(c4ccccc4)CC3=O)Nc3ccccc3N2C(=O)C2CC2)cc(OC)c1OC (centres undefined)	USP17 block 45 (no result: USP7 block)
